This note sets out measurements from PubChem BioAssay AID651601 (Sanford-Burnham Center for Chemical Genomics, 2012).

Calls of active or inactive are those of the source.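 How the source made its calls: active means CXCR6 mean IC50 below 15 µM, and neither CCR6 nor CXCR5 mean IC50 under five times that; inactive means the rest.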

In this experiment the target is C-X-C chemokine receptor type 6 (Homo sapiens) (UniProt O00574). Briefly: chemokine receptor panel antagonism: CCR6, CXCR5, CXCR6, profiling panel, selectivity assay for CXCR6 antagonist project, cell-based, CHO-K1 PathHunter beta-arrestin, luminescence (AID 651601). Conditions: antagonist mode, mean of runs.
Chain of C-X-C chemokine receptor type 6 (Homo sapiens) (O00574 whole entry, looked up): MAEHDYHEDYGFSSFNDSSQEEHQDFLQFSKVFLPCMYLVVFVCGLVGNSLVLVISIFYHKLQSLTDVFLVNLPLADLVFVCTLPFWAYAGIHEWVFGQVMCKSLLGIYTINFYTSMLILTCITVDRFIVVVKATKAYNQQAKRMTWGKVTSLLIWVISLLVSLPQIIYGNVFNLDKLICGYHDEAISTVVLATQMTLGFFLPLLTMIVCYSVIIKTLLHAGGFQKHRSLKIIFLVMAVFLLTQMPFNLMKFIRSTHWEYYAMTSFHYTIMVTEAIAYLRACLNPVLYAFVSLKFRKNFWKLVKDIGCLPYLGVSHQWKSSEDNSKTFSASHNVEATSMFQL
For the compound `O=C(CN1C2CCCC1CC(NC(=O)c1ccccc1)C2)Nc1ccccc1` (stereo unspecified), the call was inactive. For `COc1cc(C(=O)NC2CC3CCCC(C2)N3CC(=O)Nc2ccccc2)cc(OC)c1OC` (stereo unspecified), the compound was classed as active.

As for `COc1cccc(C(=O)NC2CC3CCCC(C2)N3CC(=O)Nc2ccc(N(C)C)cc2)c1` (stereo unspecified), the outcome was inactive.

Take `O=C(CN1C2CCCC1CC(NC(=O)c1ccccc1)C2)Nc1ccccc1C(F)(F)F` (stereo unspecified): the result was inactive. As for `COc1cccc(C(=O)NC2CC3CCCC(C2)N3CC(=O)Nc2ccccc2C(F)(F)F)c1` (stereo unspecified), the compound was called inactive. With `CN(C)c1ccc(NC(=O)CN2C3CCCC2CC(NC(=O)c2ccccc2)C3)cc1` (stereo unspecified) the entry was “inactive”.
